“And” between values parts separate entries of the source, which are not always exact repeats. Equal values may be shown once. Inconclusive results are not listed. The source made the active and inactive calls. The call rests on the fitted dose curve; in most records, active means well fitted inhibition curve with a large enough effect; inconclusive means small, poorly fitted or top-dose-only effect, or effect the other way; inactive means no such curve, though single readings can be large or run the other way.
What follows are compounds tested against Nuclear receptor ROR-alpha (Homo sapiens) (UniProt P35398) (assay: ROR alpha selectivity assay for inhibitors of ROR gamma transcriptional activity). Conditions: Drosophila S2 Gal4-RORalpha UAS-luciferase, 20 h; series mostly up to 92.2 µM; activity change, negative = inhibition: at the top concentration.
From the text: NIH Molecular Libraries Probe Production Network [MLPCN] NIH Chemical Genomics Center [NCGC] MLPCN Grant: R03 DA026211-01 Assay Provider: Dan Littman, New York University Assay Overview: The retinoic acid-related orphan receptor (ROR) gamma is a transcription factor that has a central role in the differentiation of Th17 cells, a subset of T helper cells that secrete the inflammatory cytokines IL-17A, IL-17F, and IL-22. Th17 cells have been implicated in graft versus host disease, autoimmune disease and asthma. RORgamma is induced in naive T helper cells in the presence of TGF-beta combined with IL-6, IL-21, or IL-23, and thereafter directs the expression of the Th17 lineage cytokines. To identify nonselective inhibitors, a Drosophila Schneider cell line was stably transfected with two vectors: a gene expressing a fusion of the Gal4 DNA binding domain and the transactivation domain of the ROR alpha, under the control of the metallothionine promoter and a Photinus luciferase reporter regulated by the Gal4 binding site enhancer, UAS. […] Small molecule inhibitors that inhibit RORgamma and RORalpha, or components common to both, will be active in both assays and thus scored as nonselective.
Assay Protocol Summary: For screening, 600 cells in 4 uL/well were dispensed into white solid 1536-well plates (Grenier) using a solenoid-based dispenser. Following transfer of 23 nL compound or DMSO vehicle by a pin tool, the plates were incubated 1 hr at ambient temperature, and 1 uL/well copper sulfate (700 uM final concentration) was added. The plates were centrifuged 15 s at 1000 RPM and incubated 20 hr at ambient temperature. After addition of 1.5 uL Photinus luciferase detection reagent, the plates were incubated 10 min at ambient temperature and then read by an ViewLux (Perkin Elmer) to detect luminescence.

| SMILES | activity change, negative = inhibition | Potency |
| --- | --- | --- |
| COc1cc(O)c(C(CC(=O)N2CC(C)NC(C)C2)c2ccc3c(c2)OCO3)c(OC)c1 (stereo not given) | -10.8% (inactive) |  |
| COc1cc(OC)c(C(c2ccccc2)C(C)(C)C(=O)N2CC(C)CC(C)C2)c(OC)c1 (stereo not given) |  | 16.2 µM (active) |
| Cc1cc(C)c2sc(NC(=O)c3ccc(N4C(=O)CCC4=O)cc3)nc2c1 |  | 0.407 µM (active) |
| O=C(CCCOc1ccccc1)Nc1nc2ccccc2[nH]1 |  | 14.4 µM (active) |
| COc1cc(O)c(C(CC(=O)N2CCCC(COc3ccc(F)cc3)C2)c2ccc3c(c2)OCO3)c(OC)c1 (stereo not given) | 16.6% (inactive) |  |
| CCOc1cccc(-c2cc(-c3n[nH]c(=S)n3CC)c3ccccc3n2)c1 |  | 7.24 µM (active) and 18.2 µM (active) |
| COc1cc(O)c(C(CC(=O)N2CCC(c3ccccc3)CC2)c2ccc3c(c2)OCO3)c(OC)c1 (stereo not given) | 2.86% (inactive) |  |
| CC1CCCN(C(=O)CC(c2ccccc2)c2ccccc2O)C1 (stereo not given) | 20.8% (inactive) |  |
| COC(=O)Cn1c(CN2CCc3ccccc3C2)nc2c1c(=O)n(C)c(=O)n2C |  | 18.2 µM (active) |
| CC(C)(C)c1ccc(-c2noc(CCC(=O)Nc3cccnc3)n2)cc1 |  | 0.0457 µM (active) |
| CCn1cc(C(=O)O)c(=O)c2cnc(N3CCN(C(=S)NC(=O)c4ccccc4)CC3)nc21 |  | 22.9 µM (active) |
| CC1=C(\C=C/C(C)=C/C=C\C(C)=C\C(=O)O)C(C)(C)CCC1 | 18.6% [at 20 µM] (inactive) |  |
| COc1ccccc1C(CC(=O)N1C[C@H](C)C[C@H](C)C1)c1ccccc1 (stereo not given in full) |  | 51.2 µM (active) |
| CC1CCCN(C(=O)CC(c2ccc3c(c2)OCO3)c2ccc(O)cc2O)C1 (stereo not given) | 13.4% (inactive) |  |
| Cc1ccc(C)c(/C=N/n2cc(-c3ccccc3)[nH]c2=S)c1 |  | 0.911 µM (active) |
| C[C@@H]1[C@H](C)CC[C@]2(C(=O)O)CC[C@]3(C)C(=CC[C@@H]4[C@@]5(C)CC[C@H](O)C(C)(C)[C@H]5CC[C@]43C)[C@@H]12 |  | 18.2 µM (active) |
| CC(C)(C)c1ccc(S(=O)(=O)Nc2ccc(C(O)(C(F)(F)F)C(F)(F)F)cc2)cc1 |  | 18.2 µM (active) |
| COc1cc(O)c(C(CC(=O)N2CCCC(C)C2)c2ccccc2)c(OC)c1 (stereo not given) | 17.8% (inactive) |  |
| COc1cc(O)c(C(CC(=O)NCC2CCCCC2)c2ccc3c(c2)OCO3)c(OC)c1 (stereo not given) | -20.1% (inactive) |  |
| O=C(NC(=S)Nc1nc(-c2ccccc2)cs1)c1cccnc1 |  | 32.3 µM (active) |

| SMILES | activity change, negative = inhibition | Potency |
| --- | --- | --- |
| Cc1nn(-c2cc(C)c3ccccc3n2)c2c1C1C(C2)C1(C)C (stereo not given) |  | 8.12 µM (active) |
| COc1cc(O)c(C(CC(=O)Nc2cccc3ccccc23)c2ccc3c(c2)OCO3)c(OC)c1 (stereo not given) | -14.7% (inactive) |  |
| COc1cc(O)c(C(CC(=O)N2CCC[C@@H](C)C2)c2ccc3c(c2)OCO3)c(OC)c1 (stereo not given in full) | 4.65% (inactive) |  |
| COc1cc(O)c(C(CC(=O)N2CCC(C)CC2)c2ccc3c(c2)OCO3)c(OC)c1 (stereo not given) | 39.5% (inactive) |  |
| CC(C)(C)c1ccc([S+](=O)([O-])Nc2ccccc2C(O)(C(F)(F)F)C(F)(F)F)cc1 |  | 18.2 µM (active) |
| COCC1CCCCN1C(=O)c1cc(COc2ccc3ncccc3c2)on1 (stereo not given) |  | 14.4 µM (active) |
| COc1cc(O)c(C(CC(=O)N2CCCC(C)C2)c2ccc3ccccc3c2)c(OC)c1 (stereo not given) | -28% (inactive) |  |
| COc1cc(OC)c(C(CC(=O)N2CCCC(C)C2)c2ccc3c(c2)OCO3)c(OCc2ccccc2)c1 (stereo not given) |  | 20.4 µM (active) |
| COCOc1cc(OC)cc(OC)c1C(CC(=O)N1CC(C)CC(C)C1)c1ccc2c(c1)OCO2 (stereo not given) | -81.7% (inactive) |  |
| COc1cc(O)c(C(CC(=O)N2CCCC(C)(C)C2)c2ccc3c(c2)OCO3)c(OC)c1 (stereo not given) | -12.2% (inactive) |  |
| CCOC(=O)Cn1c(CN2CCc3ccccc3C2)nc2c1c(=O)n(C)c(=O)n2C |  | 16.2 µM (active) |
| CCNC(=O)CCc1nc(-c2ccc(C(C)(C)C)cc2)no1 |  | 0.162 µM (active) |
| COCC1CCCN(C(=O)CC(c2ccc3c(c2)OCO3)c2c(O)cc(OC)cc2OC)C1 (stereo not given) | -3.63% (inactive) |  |
| CC1CCCN(C(=O)CC(c2ccccc2)c2ccc(O)cc2)C1 (stereo not given) | -19.1% (inactive) |  |
| COc1ccc(C(CC(=O)N2CCCC(C)C2)c2c(O)cc(OC)cc2OC)cc1 (stereo not given) | 3.66% (inactive) |  |
| COc1cc(O)c(C(CC(=O)N2CCCC(C)C2)c2ccc(C(C)C)cc2)c(OC)c1 (stereo not given) |  | 36.3 µM (active) |
| COc1ccc2nc(NNC(=O)COc3ccccc3)sc2c1 |  | 6.45 µM (active) |
| COc1ccc(-c2c[n+]3c(n2-c2ccc(C)cc2)CCCCC3)cc1 |  | 10.2 µM (active) |
| CCOc1ncccc1C(=O)OCC(=O)Nc1ccc(-c2nc3ccc(C)cc3s2)cc1 |  | 7.24 µM (active) |
| COc1cc(O)c(C(CC(=O)NC2CCC(C)CC2)c2ccc3c(c2)OCO3)c(OC)c1 (stereo not given) | -1.92% (inactive) |  |

— PubChem BioAssay AID489039 (National Center for Advancing Translational Sciences (NCATS), 2010)
